# Rows were chosen to be rich in hits. Some 28% of all compounds tested hit in one or more screens of this group.
# CYP2C9 activ: human CYP2C9 activators, primary screen, biochemical, luminescence | Cytochrome P450 2C9 (Homo sapiens), P11712 | recombinant CYP2C9, luciferin-H conversion; active compounds read high; factor 1 = untreated enzyme, 0 = blocked | activation factor at 5 µM | 96,000 compounds, 1.4% hits;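 active = activation factor of 2 or more for CYP2C9 at a 5 µM dose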
# Mac1 fbg enh: enhancers of CD11b/CD18 adhesion to fibrinogen, primary screen, K562 cells, luminescence; AID 1499, 2009; Integrin beta-2 (Homo sapiens) + Integrin alpha-M (Homo sapiens), P05107+P11215; ATPlite luminescence; 93,000 compounds, 0.07% hits; activation, % at 10 µM;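 active = 10 µM primary screen giving 50% or more activity, confirmed by 40% or more on retest at that dose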
# Target sequence (P05107 whole entry, looked up, other chains not shown): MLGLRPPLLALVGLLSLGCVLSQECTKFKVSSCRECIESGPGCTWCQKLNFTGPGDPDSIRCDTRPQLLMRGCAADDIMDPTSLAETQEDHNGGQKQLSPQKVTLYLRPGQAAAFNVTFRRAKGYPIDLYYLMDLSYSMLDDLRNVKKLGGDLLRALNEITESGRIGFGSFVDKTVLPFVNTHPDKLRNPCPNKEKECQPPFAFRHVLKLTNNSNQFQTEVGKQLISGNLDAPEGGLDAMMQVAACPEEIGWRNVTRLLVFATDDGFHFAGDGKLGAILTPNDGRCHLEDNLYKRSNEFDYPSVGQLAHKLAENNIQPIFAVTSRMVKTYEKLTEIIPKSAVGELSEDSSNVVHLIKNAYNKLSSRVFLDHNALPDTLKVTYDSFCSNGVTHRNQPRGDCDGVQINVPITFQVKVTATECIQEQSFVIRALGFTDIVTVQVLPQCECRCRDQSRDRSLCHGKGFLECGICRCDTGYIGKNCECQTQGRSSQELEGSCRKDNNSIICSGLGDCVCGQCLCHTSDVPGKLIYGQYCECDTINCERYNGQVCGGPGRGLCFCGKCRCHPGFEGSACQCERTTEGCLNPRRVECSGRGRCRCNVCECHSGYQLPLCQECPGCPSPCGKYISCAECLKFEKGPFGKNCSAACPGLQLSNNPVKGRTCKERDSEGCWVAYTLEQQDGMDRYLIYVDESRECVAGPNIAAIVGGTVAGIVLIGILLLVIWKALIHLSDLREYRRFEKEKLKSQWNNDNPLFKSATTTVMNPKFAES
# CYP2C9 inh: blockers of cytochrome P450 2C9 activity – biochemical, luminescence, ADME assay, primary screen; P11712; CYP2C9 Supersomes, luciferin-H conversion; inhibition, % at 5 µM; 96,000 compounds, 20% hits;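 active = blocking of liver enzyme CYP2C9 beyond about 50% at 5 µM, limit read from the data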
# Mac1 fbg inh: inhibitors of CD11b/CD18 adhesion to fibrinogen, primary screen, K562 cells, luminescence. Integrin beta-2 (Homo sapiens) + Integrin alpha-M (Homo sapiens), P05107+P11215. ATPlite luminescence; Mn2+ added to activate the integrin. inhibition, % at 10 µM. 93,000 compounds, 0.54% hits. AID 1497, 2009;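 active = primary inhibition of 50% or more at 10 µM, then 40% or more on retest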
# CYP2C19 act: human CYP2C19 activators, primary screen, biochemical, luminescence; Cytochrome P450 2C19 (Homo sapiens), P33261; recombinant CYP2C19, luciferin-H EGE luminescence; active compounds read high; 0 = fully inhibited enzyme, 1 = untreated enzyme; activation factor at 5 µM; 96,000 tested, under 10 active; AID 1025, 2008;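 active = activation factor of at least 2 at 5 µM in the primary screen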
# CYP2C19 inh: blockers of cytochrome P450 2C19 activity – biochemical, luminescence, ADME assay, primary screen. P33261. CYP2C19 Supersomes, luciferin-H EGE luminescence, 30 min. inhibition, % at 5 µM. 96,000 compounds, 21% hits;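 active = CYP2C19 inhibition above a set limit at 5 µM in the primary screen, cut at about 50% in these data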
# Numbers stand for hits; - = inactive; . = no result given.
SMILES,CYP2C9 activ,Mac1 fbg enh,CYP2C9 inh,Mac1 fbg inh,CYP2C19 act,CYP2C19 inh
O=C(CN1C(=O)COc2ccc(Cl)cc21)N1CCc2ccccc21,-,-,-,-,-,-
Cc1cc(C)c(C#N)c(Oc2ccc(O)cc2)n1,-,-,65,-,-,-
O=C(Nc1ccc(Cl)cc1)c1cc2nc(-c3ccco3)cc(C(F)(F)F)n2n1,-,-,70.9,-,-,-
S=C(c1ccc(-c2ccc(Cl)cc2)o1)N1CCCCC1,-,-,80,-,-,92
CCc1nnc(NC(=O)c2cccc(OC)c2)s1,-,-,-,-,-,-
Cc1c(Cl)c([N+](=O)[O-])nn1CCCC(=O)Nc1sc2c(c1C#N)CCC2,-,-,-,-,-,-
Cc1ccc(S(=O)(=O)N2CCCCC2C(=O)NCc2ccco2)cc1 (stereo unspecified),-,-,-,-,-,94
CNNC(=O)C(C)NC(=O)c1ccc(Br)cc1 (stereo unspecified),-,-,-,-,-,-
COc1cccc(/C=N/n2cnnc2)c1OCc1ccccc1,-,-,-,-,-,-
N#Cc1ccccc1OCC(=O)NC(N)=O,-,-,-,-,-,-
CCOc1ccc(-n2ccnc2SCC(=O)Nc2nnc(CC)s2)cc1,-,.,-,.,-,-
O=C(NCCCN1CCOCC1)c1ccccc1NS(=O)(=O)c1cc([N+](=O)[O-])ccc1Cl,.,-,.,-,.,.
CC(=O)Oc1ccc(/C=N/NC(=O)C2CCCN2S(=O)(=O)c2ccc(Cl)cc2)cc1 (stereo unspecified),-,-,-,-,-,-
CC1CCN(C(=O)CSc2nnc(Cc3cc(=O)[nH]c(=O)[nH]3)n2-c2ccc(Cl)cc2)CC1,-,-,-,-,-,-
O=C1C2C3C=CC(O3)C2C(=O)N1CC(O)c1ccccc1 (stereo unspecified),-,-,-,-,-,-
O=C(Cn1nnc(-c2ccncc2)n1)N(C1CCCCC1)C1CCCCC1,-,-,87,-,-,87
CCOC(=O)n1c(SCC(N)=O)nc2ccccc21,-,.,-,.,-,-
CCOC(=O)CCc1c(C)nc2ncnn2c1C,-,.,-,.,-,-
O=C(c1cc(S(=O)(=O)N2CCOCC2)c(Cl)cc1Cl)N1CCCCC1,-,-,-,-,-,-
CCCCc1nc(SCC(=O)Nc2ccc(S(N)(=O)=O)cc2)n[nH]1,-,-,-,-,-,-
Cc1ccccc1NC(=O)/C(C#N)=C/c1ccccc1C(F)(F)F,.,-,.,-,.,.
COc1ccc(OC)c(S(=O)(=O)N(C)CC(=O)N2CCN(c3ccccc3F)CC2)c1,-,-,68,-,-,76
COc1ccccc1N1CCN(S(=O)(=O)c2ccc(Br)s2)CC1,-,-,-,-,-,-
COc1cccc(-c2[nH]nc3c2C(c2ccsc2)C(C#N)=C(N)O3)c1 (stereo unspecified),-,.,-,.,-,-
O=S(=O)(Nc1nc2ccccc2nc1NCc1ccco1)c1cccs1,-,-,78,-,-,-
SMILES,CYP2C9 activ,Mac1 fbg enh,CYP2C9 inh,Mac1 fbg inh,CYP2C19 act,CYP2C19 inh
O=C(/C=C/c1ccc2c(c1)OCO2)NCCSCc1cccc(Cl)c1,-,.,-,.,-,-
O=C(CSc1ncn[nH]1)Nc1ccccc1-c1ccccc1,-,-,-,-,-,-
O=C(CSCc1c(Cl)cccc1Cl)NCc1cccnc1,-,.,-,.,-,54
CC(=O)Nc1ccccc1OCC(=O)c1cc(C)n(Cc2cccs2)c1C,-,-,-,102,-,80
CCOC(=O)N1CCN(C(=O)CN(c2cccc(C(F)(F)F)c2)S(C)(=O)=O)CC1,-,-,-,-,-,-
Cc1cc(NC(=O)CSc2nc3ccccc3c(=O)n2Cc2ccc(F)cc2)no1,-,-,-,-,-,-
CN1C(=O)N(C)C2C1NC(=O)N2C (stereo unspecified),-,-,-,-,-,-
CCC(=O)Nc1ccc(S(=O)(=O)c2ccc(NC(=O)CC)cc2)cc1,-,-,69.9,-,-,-
COc1ccc(S(=O)(=O)N2CCCC(C(=O)N3CCCCCC3)C2)cc1 (stereo unspecified),-,.,-,.,-,79.6
Cc1ccc(Oc2ccccc2/C=N/O)cc1,-,-,-,-,-,82.3
Cc1cc(C)cc(NS(=O)(=O)c2ccc3c(c2)c(=O)n(C)c(=O)n3C)c1,-,-,-,-,-,-
Cc1csc2nc(CNC(=O)c3cccc(C(F)(F)F)c3)cn12,2,-,-,-,-,-
CC(C)(C)C1CCC2(CC1)C(C#N)=C(SCC(=O)NC1CCCCC1)NC(=O)C2C#N (stereo unspecified),-,-,92,-,-,-
Cc1cc(=O)oc(C)c1C(=O)NCC1COc2ccccc2O1 (stereo unspecified),-,-,55,-,-,-
COc1cc(NS(=O)(=O)c2cc(C)ccc2OC)c(OC)cc1Cl,-,-,-,-,-,67.2
COc1cccc(CN(C(=O)c2cc3ccccc3oc2=O)C2CC2)c1,2.4,-,-,-,-,79.4
CC(=O)Nc1ccccc1C(=O)N1CC(C)OC(C)C1 (stereo unspecified),-,-,-,-,-,-
Clc1ccc(-c2nnc3sc(Cc4cccs4)nn23)c(Cl)c1,-,-,78.5,-,-,86.6
CNS(=O)(=O)c1cc(C(=O)NCc2ccco2)ccc1Cl,-,-,-,-,-,-
COc1ccc(NC(=O)Cc2cccs2)c(OC)c1,-,-,-,-,-,79.2
Nc1cc(C(=O)c2cccs2)ccc1Cl,-,-,-,-,-,87.3
Cc1ccc(C(=O)CSc2cc(C)nc(SCC(=O)c3ccccc3)n2)cc1,-,-,73,-,-,-
O=C(c1sc2ccccc2c1Cl)N1CCN(c2ccc(F)cc2)CC1,2.3,.,-,.,-,82
CC(=O)c1sc(NC(=O)c2ccc(Cn3cc(Br)cn3)o2)nc1C,-,-,78,-,-,-
Cc1ccc(S(=O)(=O)N(C)C)cc1NC(=O)CCNC(=O)c1ccccc1Cl,.,-,.,-,.,.
